PP1 counter: blocks human PP1-alpha phosphatase, a PP5 counter-screen; P62136; purified PP1alpha, OMFP fluorescence; inhibition, % at 6.7 µM; actives 0.9% (n = 320,000);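 active = inhibition above the mean inhibition of all tested compounds plus 3 SD, computed separately for each screening campaign, cut at about 15% in these data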
PAFAH1B3 FP inh: blocks human PAF acetylhydrolase 1B catalytic subunit 3. Q15102. recombinant PAFAH1B3, FP-rhodamine probe, fluorescence polarization. inhibition, % at 3.39 µM. actives 0.28% (n = 340,000);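 active = inhibition above the screen-wide average of all tested compounds plus 3 SD, cut at about 25% in these data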;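 note: 0% = enzyme with DMSO only and 100% = wells lacking PAFAH1B3 protein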
PAFAH2 FP inh: PAFAH2 (human) inhibition. Q99487. inhibition, % at 3.39 µM. actives 0.99% (n = 340,000). recombinant PAFAH2, FP-rhodamine activity probe, fluorescence polarization;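 active = inhibition above the mean over all tested compounds plus 3 SD, cut at about 30% in these data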;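 note: inhibitors block probe labeling of enzyme so polarization drops; 0% = enzyme with DMSO and 100% = wells lacking PAFAH2 protein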
pPAFAH FP inh: inhibitors of human plasma PAF acetylhydrolase (pPAFAH); recombinant pPAFAH, FP-rhodamine probe fluorescence polarization; inhibition, % at 3.39 µM; actives 1.5% (n = 330,000); AID 463082;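 active = inhibition above the mean inhibition across the screen plus 3 SD, cut at about 25% in these data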;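 note: inhibitors block binding of the rhodamine activity-based probe so polarization drops; 0% = enzyme with DMSO and 100% = wells lacking pPAFAH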
Target sequence (Q13093 whole entry, looked up): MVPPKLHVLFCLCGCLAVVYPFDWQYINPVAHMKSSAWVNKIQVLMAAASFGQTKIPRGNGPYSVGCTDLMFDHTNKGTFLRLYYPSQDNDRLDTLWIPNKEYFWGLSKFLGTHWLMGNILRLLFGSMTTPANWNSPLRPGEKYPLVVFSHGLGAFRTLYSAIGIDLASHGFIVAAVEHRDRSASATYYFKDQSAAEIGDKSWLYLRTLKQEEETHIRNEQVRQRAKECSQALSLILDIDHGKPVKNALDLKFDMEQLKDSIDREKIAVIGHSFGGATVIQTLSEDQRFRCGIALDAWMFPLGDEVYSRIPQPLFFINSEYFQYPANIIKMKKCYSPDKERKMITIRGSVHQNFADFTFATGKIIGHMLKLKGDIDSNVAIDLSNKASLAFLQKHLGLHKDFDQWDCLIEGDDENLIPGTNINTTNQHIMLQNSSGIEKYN
PAFAH1B2 inh: blocks human PAF acetylhydrolase 1b catalytic subunit 2 | P68402 | recombinant PAFAH1B2, FP-rhodamine activity probe, fluorescence polarization | inhibition, % at 3.39 µM | actives 1.2% (n = 340,000) | AID 492953;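 active = inhibition above the mean of all tested compounds plus 3 SD, cut at about 24% in these data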;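 note: 0% = enzyme with DMSO and 100% = wells lacking PAFAH1B2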
Target sequence (P68402 whole entry, looked up): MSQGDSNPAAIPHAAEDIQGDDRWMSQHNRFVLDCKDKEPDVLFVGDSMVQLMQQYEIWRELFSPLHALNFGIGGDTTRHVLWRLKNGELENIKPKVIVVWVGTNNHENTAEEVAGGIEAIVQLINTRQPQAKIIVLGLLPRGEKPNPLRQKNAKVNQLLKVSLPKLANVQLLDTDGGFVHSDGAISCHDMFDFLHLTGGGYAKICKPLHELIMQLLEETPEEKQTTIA
PP5 inh: PP5 (human) phosphatase inhibition; purified PP5c, OMFP substrate fluorescence; AID 1987; actives 0.18% (n = 320,000); P53041; inhibition, % at 6.7 µM;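 active = inhibition above the campaign's mean inhibition across all tested compounds plus 3 SD, cut at about 9.5% in these data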;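 note: 0% = DMSO only and 100% = 100 µM cantharidin control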
PP1 confirm: confirmation of human PP1 phosphatase inhibitors; inhibition, % at 6.7 µM; purified PP1alpha, OMFP substrate fluorescence; AID 2358; actives 52% (n = 1,900); shares compounds with PP1 counter;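 active = mean PP1 inhibition above a set limit taken from the earlier primary screen, cut at about 15% in these data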
PP5 inh counter: inhibits human PP5 phosphatase in PP1 counter-screen; purified PP5c, OMFP fluorescence; actives 4% (n = 1,900); AID 2360; shares compounds with PP1 counter; inhibition, % at 6.7 µM;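 active = mean PP5 inhibition over triplicate wells above about 9.5% taken from the earlier PP1 screen, limit read from the data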
Active calls of the source: *; x = not tested or not shown. Compounds with a hit are over-represented: about 3.4% of the library has one in this group of screens.

SMILES	PP1 counter	PAFAH1B3 FP inh	PAFAH2 FP inh	pPAFAH FP inh	PAFAH1B2 inh	PP5 inh	PP1 confirm	PP5 inh counter
CCOc1ncccc1C(=O)OCC(=O)c1ccc(F)cc1	-3.5	-0.9	20.3	11.2	7.2	1.1	x	x
CCN(CC)CCCN=Cc1c(-c2ccccc2)[nH]n(-c2nc3ccccc3s2)c1=O	30.1*	10.0	6.6	4.9	11.6	3.1	5.0	-0.6
COc1ccc(CNC(=O)c2ccc(CS(=O)(=O)c3ccccc3C)o2)cc1	2.2	-3.1	0.3	6.3	-0.1	2.0	x	x
CC(=O)c1ccc(NC(=O)N[C@@H](CC(C)C)C(=O)O)cc1	18.1*	3.6	7.5	-6.2	-2.8	-3.1	-4.1	-0.9
CCOC(=O)c1sc(NC(=O)CCN2CCC(C)CC2)c(C(=O)OCC)c1C	-3.2	1.3	-4.2	5.8	3.9	-0.2	x	x
Cc1ccc(NC(=O)Cc2nc(COC(=O)c3c(F)cccc3Cl)cs2)cc1	x	8.0	20.1	18.7	0.7	x	x	x
COc1ccc(N(C(=O)c2snc(C(N)=O)c2N)C(C(=O)NC2CCCC2)c2cccs2)cc1OC (stereo not drawn)	17.8*	-2.1	-4.5	6.1	1.9	2.1	29.4*	0.7
COc1cc(/C=C/C(=O)OCC(=O)NC(=O)NC(C)C)cc(OC)c1OC	-3.0	4.2	0.1	-1.5	2.7	0.9	x	x
CCOc1ccc(C(Nc2cccnc2)c2cc(Cl)c3cccnc3c2O)cc1 (stereo not drawn)	19.4*	9.4	-0.9	13.9	-1.7	1.3	21.4*	-2.3
O=C(N/N=C/c1ccc(O)cc1O)NC12CC3CC(CC(C3)C1)C2	2.2	14.9	4.0	2.5	20.9	2.1	x	x
O=C(COC(=O)CCC(=O)c1ccc(F)cc1)Nc1nnc(-c2ccccc2)o1	2.5	13.4	7.9	9.4	12.4	-2.3	x	x
CCN(CC)S(=O)(=O)N1CCC(C(=O)NCC2COc3ccccc3O2)CC1 (stereo not drawn)	0.4	3.5	-2.1	5.2	3.7	-2.3	x	x
COc1ccc(C)cc1NC(=O)COC(=O)C1CCN(C(=O)c2ccc(Cl)cc2)CC1	-3.5	2.6	8.4	12.6	-5.9	-0.9	x	x
COc1ccc(-c2oc3ccccc3c2C#Cc2cncn2C)cc1	17.5*	4.3	2.8	14.4	3.5	2.6	24.6*	-5.7
Cc1cccc(OCc2nnc(SCC(=O)N3c4ccccc4CCc4ccccc43)o2)c1	19.0*	3.3	-3.2	-2.6	7.1	2.4	4.3	-0.8
COc1cc([N+](=O)[O-])cc(/C=N/NC(=O)CSc2ccccn2)c1O	20.9*	4.6	9.5	11.7	2.4	-0.2	23.8*	-5.9
CCSc1nnc(NC(=O)c2ccccn2)s1	3.5	0.1	2.5	-1.5	0.9	-1.5	x	x
CC(NC(=O)COC(=O)c1ccc2ccccc2n1)C1CC2CCC1C2 (stereo not drawn)	2.9	9.2	5.3	22.6	-1.2	-0.4	x	x
Cc1cc(C(=O)C(C)OC(=O)c2ccc(NC(=O)CC#N)cc2)c(C)n1-c1ccccc1 (stereo not drawn)	18.9*	-9.8	-19.1	-19.4	-8.4	2.8	5.9	-0.2
CCCCNc1ccc(C(CC(N)=O)NC(=O)Cc2ccc(Br)cc2)cc1[N+](=O)[O-] (stereo not drawn)	6.0	9.3	-2.4	4.8	3.5	1.1	x	x
COc1cccc(C2c3c(-c4cc(Cl)c(C)cc4O)n[nH]c3C(=O)N2Cc2cccnc2)c1 (stereo not drawn)	19.1*	-0.6	-3.4	6.0	3.3	8.1	12.2	-1.1
O=C(COC(=O)/C=C/c1ccccc1F)Nc1nnc(-c2ccccc2)o1	21.3*	7.2	4.8	5.4	-1.4	-2.6	22.1*	-1.1
COc1cc(NC(=O)CNC(c2ccccc2)c2ccccc2)cc(OC)c1OC	-0.1	-0.1	-0.2	4.7	1.0	3.5	x	x
c1ccc(COc2ccc(-c3sc(Nc4ccccc4)n[n+]3-c3ccccc3)cc2)cc1	19.7*	x	x	0.2	x	5.0	4.9	-0.9
CCCc1[nH]n(-c2ccc([N+](=O)[O-])cc2)c(=O)c1C=NCCc1ccc(OC)c(OC)c1	-3.5	5.4	0.5	-0.5	10.5	-0.6	x	x
SMILES	PP1 counter	PAFAH1B3 FP inh	PAFAH2 FP inh	pPAFAH FP inh	PAFAH1B2 inh	PP5 inh	PP1 confirm	PP5 inh counter
CC(C)C(NC(=O)c1ccccc1)C(=O)OCC(=O)N1CCCCC1 (stereo not drawn)	-4.9	5.8	4.1	-1.2	0.3	-0.5	x	x
CC(=O)Nc1ccc(NC(=O)COC(=O)c2ccccc2SCC(=O)N2CCCC2)cc1	57.9*	6.9	9.9	-0.2	4.3	-0.8	-0.9	-6.4
c1cc2c3c(cccc3c1)NC1(CCCCCC1)N2	20.6*	-1.1	0.3	17.5	-4.7	0.5	21.2*	7.0
COc1ccc(-n2c(C)cc(/C=C3\SC(=S)N(Cc4ccco4)C3=O)c2C)cc1	13.4	-11.7	-1.2	2.0	-2.2	0.6	x	x
COc1ccc(C[C@H]2CN3C(=NC[C@H]3Cc3ccccc3)N2CCNC(=O)c2ccc(C)c(Br)c2)cc1	18.9*	-3.8	0.7	-8.5	2.1	1.1	-4.6	0.8
COCCCNC(=O)/C=C/c1c(Cl)cccc1Cl	2.1	3.7	-9.4	3.4	-0.7	1.7	x	x
COc1ccccc1NS(=O)(=O)c1ccc(C(N)=O)cc1	-1.7	1.4	-3.6	-2.5	2.7	0.8	x	x
CCCC(=O)NC(c1cccs1)c1cc(Cl)c2cccnc2c1O (stereo not drawn)	26.5*	9.6	4.0	33.0*	4.2	1.1	23.2*	-0.1
CC(=O)N1CCN(S(=O)(=O)c2cccc(C(=O)N(Cc3ccccc3)c3cccc(C)c3)c2)CC1	9.3	10.5	-5.2	2.9	5.1	-2.7	x	x
O=C(NCCN1CCN(c2ccccc2)CC1)Nc1ccccc1Br	x	5.0	3.1	x	7.4	x	x	x
NC(=O)CC(NC(=O)Cc1cccc2ccccc12)c1ccc(NCCOc2ccccc2)c([N+](=O)[O-])c1 (stereo not drawn)	23.1*	-11.6	-5.5	-10.0	20.6	-2.7	27.3*	-3.7
Cc1ccc(S(=O)(=O)N2CCN(C(=O)C(C)Cn3nc(C)c(C)c3C)CC2)cc1 (stereo not drawn)	-0.7	5.1	-4.0	2.6	7.8	-1.2	x	x
Oc1ccc(Cc2ccccc2Cl)c(O)c1	x	7.1	0.6	x	6.4	x	x	x
CCNC(=S)N/N=C/c1cccs1	37.5*	-4.3	-3.7	2.1	4.1	-1.6	-3.1	-4.7
O=C(Nc1nc(-c2ccccn2)cs1)c1ccc(S(=O)(=O)N2CCCCC2)cc1	29.4*	x	x	2.4	x	4.3	26.8*	-1.3
